From publication PMC7826789 (International Journal of Molecular Sciences, 2021)

Tests used:
Conditions in all cases: Compound Concentration (nM):1000
[1] = system: NEK3
[2] = system: NEK4
[3] = system: NEK5
[4] = system: NEK6
[5] = system: NEK7
[6] = system: NEK9
[7] = system: T1, NIK
T1 construct: gene MAP3K14

[8] = system: T2, NIM1
T2 construct: gene MGC42105

[9] = system: NLK
[10] = system: T3, OSR1
T3 construct: gene OXSR1

[11] = system: PAK1
[12] = system: PAK2
[13] = system: PAK3
[14] = system: PAK4
[15] = system: PAK6
[16] = system: PAK7
[17] = system: T4, PCTK1
T4 construct: gene CDK16

[18] = system: T5, PCTK2
T5 construct: gene CDK17

[19] = system: T6, PCTK3
T6 construct: gene CDK18

[20] = system: PDGFRA
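Note: KINOMEscan scanMAX binding as percent activity remaining versus control; lower means stronger binding.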

Row | Compound | Percent Control [1] | Percent Control [2] | Percent Control [3] | Percent Control [4] | Percent Control [5] | Percent Control [6] | Percent Control [7] | Percent Control [8] | Percent Control [9] | Percent Control [10] | Percent Control [11] | Percent Control [12] | Percent Control [13] | Percent Control [14] | Percent Control [15] | Percent Control [16] | Percent Control [17] | Percent Control [18] | Percent Control [19] | Percent Control [20]
1 | Cl.O=C(Nc1ccc(Oc2ccc3[nH]c(NC(=O)c4ccccc4)nc3c2)cc1)Nc1cc(C(F)(F)F)ccc1F [GW709042A] | 98% | 83% | 95% | 92% | 100% | 20% | 100% | 88% | 95% | 100% | 93% | 90% | 5.9% | 100% | 96% | 100% | 100% | 100% | 96% | 35%
2 | CCn1c(-c2nonc2N)nc2c(C#CC(C)(C)O)nc(OCCNC)cc21.Cl [GSK949675] | 100% | 100% | 100% | 95% | 100% | 100% | 1.5% | 100% | 100% | 100% | 100% | 52% | 100% | 75% | 60% | 46% | 82% | 100% | 100% | 100%
3 | Cl.O=C(Nc1ccc(Oc2ccc3[nH]c(NC(=O)c4ccco4)nc3c2)cc1)Nc1cc(C(F)(F)F)ccc1F [GW683134A] | 97% | 81% | 96% | 100% | 100% | 10% | 100% | 97% | 87% | 100% | 100% | 100% | 5.6% | 100% | 92% | 100% | 100% | 100% | 100% | 11%
4 | COc1cccc(-c2c[nH]c3c(N/N=C/c4ccncc4)ncnc23)c1 [GW814408X] | 69% | 100% | 82% | 100% | 100% | 100% | 68% | 92% | 97% | 100% | 100% | 94% | 1.9% | 100% | 100% | 100% | 28% | 75% | 100% | 8.2%
5 | CC(C)COC(=O)c1ccc2c(c1)/C(=C/Nc1ccc(S(N)(=O)=O)cc1)C(=O)N2 [GW416981X] | 95% | 90% | 100% | 100% | 100% | 83% | 95% | 86% | 100% | 100% | 100% | 100% | 100% | 100% | 100% | 97% | 0.6% | 16% | 60% | 55%
6 | COc1ccc2cc(-c3c(-c4ccncc4)nc(-c4ccc(S(C)(=O)=O)cc4C)n3C)ccc2c1 [SB-633825] | 65% | 75% | 35% | 91% | 65% | 57% | 53% | 63% | 81% | 70% | 87% | 85% | 12% | 81% | 97% | 87% | 74% | 100% | 100% | 91%
7 | NS(=O)(=O)c1ccc(N/N=C2\C(=O)Nc3ccc(C(=O)NCCc4c[nH]cn4)cc32)cc1 [GW300660X] | 78% | 80% | 100% | 100% | 100% | 100% | 74% | 14% | 100% | 100% | 100% | 81% | 100% | 100% | 100% | 100% | 2.2% | 100% | 100% | 54%
8 | CC1=C(C(=O)Nc2ccc3[nH]ncc3c2)C(c2ccc3ccccc3c2)CC(=O)N1 (stereo not shown) [GSK270822A] | 70% | 84% | 100% | 100% | 77% | 70% | 82% | 77% | 98% | 74% | 85% | 93% | 79% | 85% | 89% | 83% | 89% | 100% | 96% | 100%
9 | COc1cc2ncn(-c3cc(O[C@H](C)c4ccccc4Cl)c(C(N)=O)s3)c2cc1OC [GSK237701A] | 85% | 88% | 9.1% | 100% | 63% | 19% | 100% | 48% | 98% | 78% | 98% | 93% | 7.6% | 93% | 88% | 100% | 90% | 100% | 100% | 24%
10 | NS(=O)(=O)c1ccc(N/N=C2\C(=O)Nc3ccc(Cl)cc32)cc1 [GW280670X] | 100% | 100% | 100% | 100% | 100% | 100% | 100% | 100% | 100% | 100% | 100% | 100% | 100% | 100% | 100% | 100% | 26% | 100% | 100% | 28%
11 | COc1ccccc1-c1cc(/C=C2\C(=O)Nc3ncc(Br)cc32)cc(Br)c1O [GW442130X] | 100% | 100% | 100% | 100% | 100% | 100% | 100% | 100% | 100% | 77% | 100% | 100% | 67% | 100% | 100% | 98% | 79% | 100% | 100% | 71%
12 | COc1cccc(-n2ncc3c(N/N=C/c4ccncc4)ncnc32)c1 [GW784752X] | 86% | 100% | 100% | 100% | 92% | 90% | 100% | 86% | 91% | 99% | 100% | 100% | 100% | 100% | 96% | 100% | 25% | 70% | 100% | 36%
13 | Nc1ncnc2occ(-c3ccc(NC(=O)Nc4cc(C(F)(F)F)ccc4F)cc3)c12 [GW770249X] | 98% | 71% | 82% | 100% | 100% | 38% | 100% | 100% | 100% | 100% | 100% | 100% | 31% | 100% | 100% | 100% | 82% | 29% | 31% | 1.4%
14 | Cl.O=S1CCN(Cc2ccc(-c3ccc4ncnc(Nc5ccc(OCc6ccccc6)c(F)c5)c4c3)o2)CC1 [GW576924A] | 100% | 100% | 100% | 100% | 100% | 100% | 100% | 100% | 100% | 100% | 100% | 100% | 78% | 100% | 100% | 100% | 100% | 100% | 100% | 84%
15 | COc1cc(C)c(N(C)C(=O)CN(C)C)cc1Nc1nc(Nc2cccc(F)c2C(N)=O)c2cc[nH]c2n1 [GSK2219385] | 94% | 100% | 94% | 100% | 91% | 90% | 100% | 80% | 95% | 100% | 100% | 74% | 100% | 100% | 96% | 82% | 79% | 100% | 100% | 100%
16 | Cl.c1ccc(Cc2nc3ccc(Nc4ncnc5ccccc45)cc3[nH]2)cc1 [GR269666A] | 100% | 100% | 100% | 100% | 100% | 100% | 100% | 94% | 100% | 100% | 100% | 100% | 100% | 100% | 100% | 100% | 100% | 100% | 100% | 49%
17 | NS(=O)(=O)c1ccc(Nc2ncc(-c3ccccc3)o2)cc1 [GW572399X] | 84% | 100% | 100% | 100% | 78% | 100% | 91% | 96% | 100% | 100% | 100% | 100% | 86% | 100% | 87% | 100% | 3.8% | 100% | 100% | 8.8%
18 | COc1ccc2[nH]c3c4[nH]c5ccc(OC)cc5c4c4c(c3c2c1)C(=O)NC4=O [GW296115X] | 67% | 85% | 76% | 87% | 92% | 100% | 20% | 100% | 52% | 100% | 70% | 91% | 4.2% | 90% | 100% | 91% | 99% | 72% | 80% | 11%
19 | Cl.O=C(O[C@H]1CN[C@H](C#Cc2cc3ncnc(Nc4ccc5c(cnn5Cc5ccccc5)c4)c3s2)C1)N1CCOCC1 [GSK200398A] | 94% | 100% | 100% | 100% | 98% | 95% | 100% | 89% | 93% | 100% | 100% | 100% | 63% | 100% | 100% | 89% | 83% | 96% | 100% | 83%
20 | CCS(=O)(=O)c1ccc(OC)c(Nc2ncc(-c3cccc(OC)c3)o2)c1 [GW580509X] | 100% | 100% | 100% | 100% | 100% | 100% | 92% | 100% | 100% | 100% | 100% | 100% | 100% | 100% | 96% | 100% | 100% | 100% | 100% | 69%
